For orientation: residual activity means the signal under treatment as a percentage of the control signal.

The target of assay [1] is T1, Tyrosine-protein kinase Tec (Homo sapiens) (UniProt P42680).
T1 sequence (whole entry): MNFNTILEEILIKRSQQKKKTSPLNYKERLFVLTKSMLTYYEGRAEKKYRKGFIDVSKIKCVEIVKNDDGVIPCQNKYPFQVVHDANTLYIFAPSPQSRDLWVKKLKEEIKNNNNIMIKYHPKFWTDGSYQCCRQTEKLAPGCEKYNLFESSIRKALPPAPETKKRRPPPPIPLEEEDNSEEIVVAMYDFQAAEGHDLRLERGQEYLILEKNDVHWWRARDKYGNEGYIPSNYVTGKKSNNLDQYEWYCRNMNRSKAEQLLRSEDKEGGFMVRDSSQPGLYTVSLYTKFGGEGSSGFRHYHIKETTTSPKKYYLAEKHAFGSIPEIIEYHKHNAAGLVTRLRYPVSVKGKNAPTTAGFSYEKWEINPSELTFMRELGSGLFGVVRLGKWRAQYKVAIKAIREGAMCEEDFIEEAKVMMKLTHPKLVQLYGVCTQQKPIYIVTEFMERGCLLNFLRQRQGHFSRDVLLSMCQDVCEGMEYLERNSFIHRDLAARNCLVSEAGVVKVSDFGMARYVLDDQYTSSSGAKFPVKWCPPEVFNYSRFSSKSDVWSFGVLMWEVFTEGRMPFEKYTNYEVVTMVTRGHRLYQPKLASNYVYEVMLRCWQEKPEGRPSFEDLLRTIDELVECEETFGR
The note with it: at 10 µM.

In assay [2] the target is Angiopoietin-1 receptor (Homo sapiens) (UniProt Q02763). Particulars: at 10 µM.
Assay [3] has as its target High affinity nerve growth factor receptor (Homo sapiens) (UniProt P04629). The note with it: at 1 µM.
The target is the same in assay [4]. The note with it: at 10 µM.
For assay [5], the target named is T2, Tyrosine-protein kinase TXK (Homo sapiens) (UniProt P42681).
T2 sequence (whole entry): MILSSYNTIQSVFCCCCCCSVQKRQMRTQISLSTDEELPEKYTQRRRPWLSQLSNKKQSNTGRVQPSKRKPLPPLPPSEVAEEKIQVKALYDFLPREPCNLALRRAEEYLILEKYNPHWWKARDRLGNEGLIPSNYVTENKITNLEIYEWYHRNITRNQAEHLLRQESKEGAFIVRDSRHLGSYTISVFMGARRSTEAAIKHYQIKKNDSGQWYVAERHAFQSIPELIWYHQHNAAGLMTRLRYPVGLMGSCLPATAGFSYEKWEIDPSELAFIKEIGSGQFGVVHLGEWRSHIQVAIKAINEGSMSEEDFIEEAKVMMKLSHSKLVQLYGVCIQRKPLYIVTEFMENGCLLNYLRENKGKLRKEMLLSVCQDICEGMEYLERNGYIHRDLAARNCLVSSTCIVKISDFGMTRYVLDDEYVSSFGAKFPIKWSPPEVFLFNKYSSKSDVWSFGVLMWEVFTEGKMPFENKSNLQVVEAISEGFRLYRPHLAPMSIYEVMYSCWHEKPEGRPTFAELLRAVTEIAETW
The note with it: at 1 µM.

The target in assay [6] is T2, Tyrosine-protein kinase TXK (Homo sapiens). The note with it: at 10 µM.
Assay [7] has as its target T1, Tyrosine-protein kinase Tec (Homo sapiens). Particulars: at 1 µM.
Assay [8] concerns the target Angiopoietin-1 receptor (Homo sapiens) (UniProt Q02763). Particulars: at 1 µM.
In assay [9] the target is BDNF/NT-3 growth factors receptor (Homo sapiens) (UniProt Q16620). Particulars: at 1 µM.
Assay [10] shares this target. The note with it: at 10 µM.

Chain of High affinity nerve growth factor receptor (Homo sapiens) (P04629 33-796 limits assumed): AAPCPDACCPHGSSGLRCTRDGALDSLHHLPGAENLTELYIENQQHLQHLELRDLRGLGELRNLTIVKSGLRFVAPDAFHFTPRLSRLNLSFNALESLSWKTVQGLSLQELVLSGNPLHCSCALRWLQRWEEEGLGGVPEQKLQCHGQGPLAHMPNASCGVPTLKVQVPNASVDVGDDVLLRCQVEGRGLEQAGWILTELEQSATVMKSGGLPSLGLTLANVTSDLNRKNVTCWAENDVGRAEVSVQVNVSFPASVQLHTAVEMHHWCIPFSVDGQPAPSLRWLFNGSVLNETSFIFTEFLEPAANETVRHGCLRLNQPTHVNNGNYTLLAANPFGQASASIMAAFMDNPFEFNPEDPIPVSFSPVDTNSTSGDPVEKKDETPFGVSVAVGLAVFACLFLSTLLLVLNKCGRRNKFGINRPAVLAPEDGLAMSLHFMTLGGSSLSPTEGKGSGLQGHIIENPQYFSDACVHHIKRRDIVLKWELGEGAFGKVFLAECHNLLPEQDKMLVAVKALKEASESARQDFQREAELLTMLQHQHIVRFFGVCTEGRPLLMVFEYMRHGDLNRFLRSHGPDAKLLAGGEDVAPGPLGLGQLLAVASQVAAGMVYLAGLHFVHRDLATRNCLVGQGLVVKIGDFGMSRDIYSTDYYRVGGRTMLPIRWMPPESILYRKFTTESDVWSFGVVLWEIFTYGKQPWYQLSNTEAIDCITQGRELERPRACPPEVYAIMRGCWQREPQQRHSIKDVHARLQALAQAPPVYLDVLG
Chain of BDNF/NT-3 growth factors receptor (Homo sapiens) (Q16620 32-822 limits assumed): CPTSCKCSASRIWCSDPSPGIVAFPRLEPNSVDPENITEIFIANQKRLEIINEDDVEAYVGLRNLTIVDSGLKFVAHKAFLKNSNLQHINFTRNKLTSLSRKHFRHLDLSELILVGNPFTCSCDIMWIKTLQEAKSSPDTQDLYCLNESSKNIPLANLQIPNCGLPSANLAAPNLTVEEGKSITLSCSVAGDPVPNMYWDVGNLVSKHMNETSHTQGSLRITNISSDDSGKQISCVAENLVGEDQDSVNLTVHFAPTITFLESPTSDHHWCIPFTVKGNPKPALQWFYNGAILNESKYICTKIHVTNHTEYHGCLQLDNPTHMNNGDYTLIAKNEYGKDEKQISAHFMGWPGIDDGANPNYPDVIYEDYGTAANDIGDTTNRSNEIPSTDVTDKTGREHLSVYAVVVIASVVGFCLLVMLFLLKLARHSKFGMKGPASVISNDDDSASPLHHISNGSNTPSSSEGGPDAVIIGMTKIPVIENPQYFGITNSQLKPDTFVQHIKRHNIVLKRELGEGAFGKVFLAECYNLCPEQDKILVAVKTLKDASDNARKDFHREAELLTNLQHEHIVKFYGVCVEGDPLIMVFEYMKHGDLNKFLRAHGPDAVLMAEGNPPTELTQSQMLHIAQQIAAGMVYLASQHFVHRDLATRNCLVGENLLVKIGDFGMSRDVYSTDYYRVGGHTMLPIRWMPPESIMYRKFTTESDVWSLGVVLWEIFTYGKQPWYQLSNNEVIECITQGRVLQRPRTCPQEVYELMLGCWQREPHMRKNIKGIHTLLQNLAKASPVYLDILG
Chain of Angiopoietin-1 receptor (Homo sapiens) (Q02763 whole entry): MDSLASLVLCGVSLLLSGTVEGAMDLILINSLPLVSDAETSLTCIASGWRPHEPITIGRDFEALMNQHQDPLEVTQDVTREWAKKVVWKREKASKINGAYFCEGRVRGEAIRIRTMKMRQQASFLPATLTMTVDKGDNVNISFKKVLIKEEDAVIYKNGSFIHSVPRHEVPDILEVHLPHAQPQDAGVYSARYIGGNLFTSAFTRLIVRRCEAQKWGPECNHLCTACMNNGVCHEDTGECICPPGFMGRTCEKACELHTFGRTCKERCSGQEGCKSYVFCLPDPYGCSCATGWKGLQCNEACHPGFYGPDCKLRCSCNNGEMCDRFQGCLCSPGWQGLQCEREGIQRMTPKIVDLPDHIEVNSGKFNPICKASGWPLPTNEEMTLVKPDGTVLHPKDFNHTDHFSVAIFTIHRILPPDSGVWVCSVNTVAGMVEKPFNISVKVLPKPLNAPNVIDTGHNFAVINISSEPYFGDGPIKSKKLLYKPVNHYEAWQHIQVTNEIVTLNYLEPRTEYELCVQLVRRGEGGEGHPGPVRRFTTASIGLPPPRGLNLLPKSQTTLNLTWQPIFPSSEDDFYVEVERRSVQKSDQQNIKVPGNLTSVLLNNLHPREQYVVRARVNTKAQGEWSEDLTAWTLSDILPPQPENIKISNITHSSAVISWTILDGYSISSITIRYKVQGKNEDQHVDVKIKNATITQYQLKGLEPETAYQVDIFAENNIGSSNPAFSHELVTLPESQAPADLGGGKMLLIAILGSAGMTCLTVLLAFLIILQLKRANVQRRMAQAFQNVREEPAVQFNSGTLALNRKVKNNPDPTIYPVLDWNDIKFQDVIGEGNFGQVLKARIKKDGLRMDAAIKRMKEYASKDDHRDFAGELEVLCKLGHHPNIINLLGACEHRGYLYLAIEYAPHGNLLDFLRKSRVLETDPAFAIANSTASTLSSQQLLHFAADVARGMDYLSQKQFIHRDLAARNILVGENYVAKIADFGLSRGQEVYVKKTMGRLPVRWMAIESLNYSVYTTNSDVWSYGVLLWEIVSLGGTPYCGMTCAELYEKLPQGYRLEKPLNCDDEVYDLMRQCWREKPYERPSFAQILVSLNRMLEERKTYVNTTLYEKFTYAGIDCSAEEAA

On to `COc1ccc2c(c1)/C(=C/c1cnc[nH]1)C(=O)N2`, for which the residual activity in assay [1] is 70%; in [2] it was 71%; in assay [3] it was 3%; in [4], 0%; in assay [5], 77%; in assay [6], 46%.

`O=C1Nc2ccc3ncsc3c2/C1=C/c1c[nH]cn1`: the residual activity in [7] was 91%; in assay [1] it was 42%; in assay [8] it was 67%; in assay [2] it was 22%; in assay [3], 3%; in [4] it was -1%. In addition, the residual activity in assay [9] is 19%; in assay [10], -11%; in [5] it was 82%; in [6], 30%.

For `O=C1NC(=O)c2c1c1c3ccccc3n3c1c1c2c2ccccc2n1C1CCC3O1`, the residual activity in assay [7] amounted to 66%; in assay [1] it was 76%; in assay [3] it was 12%; in assay [4], 3%; in [9] it was 19%; in [10] it was 14%. Also, the residual activity in [5] turned out to be 71%; in assay [6] it was 81%.

In the case of `c1cc(-c2cnn3cc(-c4ccc(OCCN5CCCCC5)cc4)cnc23)ccn1`, the residual activity in assay [1] is 75%; in [2], 44%; in [3], 28%; in assay [4], 2%; in [9], 61%; in assay [10] it was 7%. Besides, the residual activity in assay [5] was 44%; in assay [6], 7%.

Regarding `CC(C)(C)c1cc(C=C(C#N)C#N)cc(Br)c1O`, the residual activity in [1] stood at 103%; in assay [8] it was 114%; in assay [2], 101%; in [9] it was 117%; in [10] it was 134%; in [5], 112%. For the same compound, the residual activity in assay [6] is 104%.

Regarding `CCn1cnc2c(Nc3cccc(Cl)c3)nc(N[C@@H]3CCCC[C@@H]3N)nc21`, the residual activity in assay [7] turned out to be 39%; in assay [1], 7%; in assay [8], 83%; in assay [2], 42%; in [3], 12%; in assay [4], 1%. In addition, the residual activity turned out to be 15% in [9], 0% in assay [10], 52% in assay [5] and 10% in assay [6].

Consider `CN[C@@H]1C[C@H]2O[C@@](C)([C@@H]1OC)n1c3ccccc3c3c4c(c5c6ccccc6n2c5c31)C(=O)NC4`, for which the residual activity in assay [9] is 29%; in assay [10], -12%.

Consider `N/C(=N\[N+](=O)[O-])N/N=C\c1ccc(-c2cccc([N+](=O)[O-])c2)o1`, for which the residual activity came to 90% in assay [8]; 92% in [2]; 91% in [3]; 91% in assay [4]; 80% in assay [6].

With `COc1cc2ncnc(Nc3ccc(OCc4ccccc4)cc3)c2cc1OC`, the residual activity in assay [7] amounted to 107%; in assay [1], 67%; in [8], 106%; in assay [2], 78%; in assay [3] it was 69%; in assay [4], 72%. Moreover, the residual activity amounted to 93% in [9], 122% in assay [10], 97% in assay [5] and 57% in assay [6].

Take `O=C1c2ccccc2-c2nc3nnnn3nc21`: the residual activity in assay [8] came out at 75%; in [2] it was 20%; in assay [9], 123%; in [10], 119%; in assay [5], 103%; in [6], 73%.

Consider `COc1cc(OC)c(/C=C2\C(=O)Nc3ccccc32)c(OC)c1`, for which the residual activity in [7] came out at 98%; in [1], 77%; in assay [8], 93%; in [2], 59%; in assay [3] it was 89%; in assay [4], 59%. Also, the residual activity in [5] came to 107%; in assay [6] it was 100%.

For the compound `COc1ccc2c(c[n+](C)c3c4cc5c(cc4ccc23)OCO5)c1OC`, the residual activity is 86% in [7]; 66% in [1]; 12% in [8]; 3% in assay [2]; 81% in assay [10]; 94% in [5]. In addition, in [6], the residual activity came out at 59%.

As to `O=c1[nH]c2ccccc2n1C1CCN(Cc2ccc(-c3nc4cc5[nH]cnc5cc4nc3-c3ccccc3)cc2)CC1`, the residual activity in assay [7] was 95%; in [1], 38%; in [8], 86%; in assay [2], 37%; in assay [3] it was 86%; in assay [4] it was 56%. The residual activity in assay [9] turned out to be 75%; in assay [10], 70%; in assay [5], 102%; in assay [6], 94%.

Regarding `CCc1nc(-c2ccc(OC)cc2)[nH]c1-c1ccncc1`, the residual activity in assay [7] was found to be 102%; in assay [1], 75%; in [8], 111%; in [2], 106%; in [9], 113%; in assay [10], 107%. Further, the residual activity in assay [5] was determined as 100%.

As to `CC(C)[C@H](CO)Nc1nc(Nc2cccc(Cl)c2)c2ncn(C(C)C)c2n1`, the residual activity in assay [7] amounted to 63%; in assay [1], 8%; in [8], 99%; in assay [2], 59%; in assay [3], 3%; in assay [4], 1%. In addition, the residual activity stood at 8% in assay [9], 0% in assay [10], 66% in assay [5] and 16% in assay [6].

On to `COC(=O)[C@@]1(O)C[C@H]2O[C@]1(C)n1c3ccccc3c3c4c(c5c6ccccc6n2c5c31)C(=O)NC4`, for which the residual activity was found to be 3% in [7]; 2% in assay [1]; 20% in assay [8]; 3% in [2]; 0% in assay [9]; 0% in assay [10]. The residual activity in assay [5] stood at 35%; in assay [6], 5%.

As to `O=[N+]([O-])/C=C/c1ccc2c(c1)OCO2`, the residual activity was 89% in [7]; 90% in assay [1]; 80% in [8]; 60% in assay [2]; 94% in assay [3]; 116% in [4]. Further, the residual activity in assay [9] came to 120%; in [10] it was 119%; in assay [5], 76%; in [6], 77%.

As for `C[S+]([O-])c1ccc(-c2nc(-c3ccc(F)cc3)c(-c3ccncc3)[nH]2)cc1` (configuration not stated), the residual activity worked out at 94% in [7]; 89% in [1]; 102% in assay [8]; 62% in [2]; 121% in [3]; 115% in assay [4]. Further, the residual activity was found to be 94% in assay [9], 104% in assay [10], 77% in assay [5] and 42% in [6].

The values are drawn from ChEMBL document CHEMBL2218924, “A broad activity screen in support of a chemogenomic map for kinase signalling research and drug discovery” (Biochem J, 2013).
